Bioassay records as filed in PubChem BioAssay.
Rows were chosen to be rich in hits. Some 5.7% of all compounds tested hit in one or more screens of this group.
HT1080-NT tox: kills 2HG-producing HT-1080-NT fibrosarcoma cells. AID 686970. hit rate 1.6% among 360,000. HT-1080-NT fibrosarcoma viability, CellTiter-Glo ATP luminescence, 48 h. Potency, µM (doses to about 46.1 µM), without a hit: top-dose activity, negative = less viability, actives largely listed as cytotoxic;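 further: NT is the 2HG producing partner of a matched IDH1 knockdown line; 0% = DMSO-treated cells and -100% = media-only wells without cells; nearly all actives have a fitted effect of over 55% in size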
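HT-1080-NT; 750 cells/well; 5% FBS RPMI; 48 h compound, 37 degrees C; CellTiter-Glo luminescence; curve fitting and curve-class assignment.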
KB-V1 cytotox: kills drug-selected multidrug resistant KB-V1 cells | hit rate 3.4% among 400,000 | KB-V1 MDR cells viability, CellTiter-Glo, 72 h | Potency, µM (doses to about 46.1 µM), usual class: cytotoxic | AID 1347076; further: nearly all actives have a fitted effect of over 60% in size
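Cytotoxicity via CellTiter-Glo luminescence after 72 h compound exposure at 37 degrees C. Cells: drug-selected KB-V1 line, DMEM phenol-red free plus 10% FBS. Compounds tested at multiple concentrations; normalized data fitted to concentration-effect curves.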
KB-3-1 tox: kills parental KB-3-1 adenocarcinoma cells; Potency, µM (series often up to 46.1 µM), hits mostly cytotoxic; KB-3-1 viability, CellTiter-Glo ATP luminescence, 72 h; AID 1347075; hit rate 1.4% among 400,000; further: nearly all actives have a fitted effect of over 60% in size
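Parental KB-3-1 viability, qHTS format: 72 h compound exposure, 37 °C; CellTiter-Glo; media-only wells and DMSO plates as controls; concentration-effect fits on corrected data.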
HT1080 IDH1KD tx: HT-1080 IDH1 knockdown cell toxicity (counter line); hit rate 2% among 360,000; HT-1080 IDH1 knockdown viability, ATP luminescence, 48 h; Potency, µM (highest dose often 46.1 µM), without a hit: top-dose activity, negative = toxicity, most hits filed as cytotoxic;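 further: 0% = DMSO wells and -100% = cell-free medium wells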
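% activity derives from luminescence (CellTiter-Glo), normalised to DMSO and no-cell wells. HT-1080-IDH1KD cells, 750/well, had 48 h compound exposure at 37 °C.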
Active calls of the source: *; [ ] = remark or other dose. The call rests on the fitted dose curve; in most records, active means well fitted curve in the direction sought with a large enough effect; inconclusive means small, poorly fitted or top-dose-only effect, or another doubt; inactive means no such curve, though single readings can be large; an effect the other way counts as inactive or inconclusive. Unless noted, on the % scale 0 is the no-effect control and ±100 the full control effect; potency means the concentration at half of the fitted maximal effect.

How did Cc1ccc(NC(=O)c2cc(S(=O)(=O)N3CCOCC3)c(Br)s2)cc1 do in these assays?
HT1080-NT tox: -19.1%; KB-V1 cytotox: 23.1µM*; KB-3-1 tox: inconclusive; HT1080 IDH1KD tx: inconclusive

Results for COc1ccccc1C(=O)Nc1c(C(=O)N(C)c2ccccc2)sc2nc(C)cc(C)c12 ?
KB-V1 cytotox: inactive; KB-3-1 tox: inactive

Results for C#C[C@]1(O)CCC2C3CCC4=CC(=O)CC[C@@H]4C3CC[C@@]21C (stereo partly drawn) ?
HT1080-NT tox: 11.8%; KB-V1 cytotox: 2.91µM*; KB-3-1 tox: inconclusive; HT1080 IDH1KD tx: -0.5%

What do the screens show for `COc1ccc(NC(=O)c2cc(S(=O)(=O)N3CCOCC3)ccc2N2CCOCC2)cc1`?
HT1080-NT tox: 6.1%; HT1080 IDH1KD tx: 14.4%

How did COc1ccc(NC(=O)c2cc([N+](=O)[O-])ccc2O)cc1 do in these assays?
HT1080-NT tox: 20.6µM*; KB-V1 cytotox: inconclusive; KB-3-1 tox: 18.4µM*; HT1080 IDH1KD tx: inconclusive

How did O=C(Nc1ccc(N2CCN(c3ccc(C(F)(F)F)cn3)CC2)nc1)c1cccs1 do in these assays?
HT1080-NT tox: 19.0%; KB-V1 cytotox: inactive; KB-3-1 tox: inactive; HT1080 IDH1KD tx: 11.7%

How did CCOc1cc(/C=N/Nc2nnc(C)n2N)ccc1O do in these assays?
HT1080-NT tox: inconclusive; KB-V1 cytotox: inactive; KB-3-1 tox: inactive; HT1080 IDH1KD tx: 23.1µM*

What do the screens show for `CCOC(=O)/C=c1/s/c(=C\c2c(OC)ccc3ccccc23)c(=O)n1CC(=O)NCC1CCCO1` (stereo not drawn)?
HT1080-NT tox: 16.4µM*; KB-V1 cytotox: 4.61µM*; KB-3-1 tox: inconclusive; HT1080 IDH1KD tx: inconclusive

How did O=C(c1ccccc1)N1CCN(c2ccc([N+](=O)[O-])c(NCc3cccnc3)c2)CC1 do in these assays?
HT1080-NT tox: -0.1%; KB-V1 cytotox: 2.59µM*; KB-3-1 tox: inconclusive; HT1080 IDH1KD tx: -14.0%

What do the screens show for `COc1cc(/C=N/NC(=O)c2nnn(-c3nonc3N)c2C(C)C)ccc1OCc1ccc(F)cc1`?
HT1080-NT tox: inconclusive; KB-V1 cytotox: inactive; KB-3-1 tox: inconclusive; HT1080 IDH1KD tx: 11.6µM*

How did COc1cc2c(cc1OC)CN(C(=O)CCOc1ccccc1)CC2 do in these assays?
HT1080-NT tox: -15.0%; KB-V1 cytotox: inconclusive; KB-3-1 tox: inactive; HT1080 IDH1KD tx: -20.2%

What do the screens show for `O=C(CN1CCN(S(=O)(=O)c2ccc(Br)cc2)CC1)N/N=C/c1ccc(Br)s1`?
HT1080-NT tox: -20.5%; KB-V1 cytotox: 20.6µM*; KB-3-1 tox: inactive; HT1080 IDH1KD tx: inconclusive

What do the screens show for `COc1ccc(C(=O)NCc2cc(C)nc3ccccc23)cc1`?
HT1080-NT tox: inconclusive; KB-V1 cytotox: inactive; KB-3-1 tox: 18.4µM*; HT1080 IDH1KD tx: inconclusive

How did COC(=O)c1sc2ccccc2c1-n1cccc1C(=O)C(=O)Nc1ccc(OC)cc1 do in these assays?
HT1080-NT tox: -23.3%; KB-V1 cytotox: 8.2µM*; KB-3-1 tox: 5.8µM*; HT1080 IDH1KD tx: -10.0%[9.24 µM]

How did O=C(CSc1ccsc1[N+](=O)[O-])N1CCN(c2ccc(Cl)cc2)CC1 do in these assays?
HT1080-NT tox: 4.7%; KB-V1 cytotox: inactive; KB-3-1 tox: inactive; HT1080 IDH1KD tx: -0.8%

What do the screens show for `COCCCNC(=O)[C@H](CSCc1ccccc1)N1Cc2ccccc2C1=O`?
HT1080-NT tox: -9.7%; KB-V1 cytotox: inactive; KB-3-1 tox: inactive; HT1080 IDH1KD tx: 14.5%

How did CC(C)(C)c1ccc(CC(=O)N2CCC2(C)C(=O)NCc2cccc3ccccc23)cc1 (stereo not drawn) do in these assays?
HT1080-NT tox: inconclusive; KB-V1 cytotox: inactive; KB-3-1 tox: inactive; HT1080 IDH1KD tx: 16.4µM*

Results for CC(C)c1ccc(NC(=O)c2ccc(F)c(S(=O)(=O)N3CCc4ccccc4C3)c2)cc1 ?
KB-V1 cytotox: inactive; KB-3-1 tox: inactive

How did CCOC(=O)N1CCC(NC(=O)c2ccc(Cl)cc2)CC1 do in these assays?
HT1080-NT tox: 4.7%; KB-V1 cytotox: inactive; KB-3-1 tox: inactive; HT1080 IDH1KD tx: 15.6%

Results for CSc1nc2ccc(S(=O)(=O)NC3CCCCC3)cc2s1 ?
HT1080-NT tox: -0.3%; KB-V1 cytotox: 16.4µM*; KB-3-1 tox: inconclusive; HT1080 IDH1KD tx: -1.9%

What do the screens show for `O=C1OCC2=C1C(c1ccc3c(c1)OCO3)c1cc3c(cc1O2)OCO3` (stereo not drawn)?
HT1080-NT tox: 3.26µM*; KB-V1 cytotox: 1.46µM*; KB-3-1 tox: 3.26µM*; HT1080 IDH1KD tx: 6.51µM*

Results for Cc1ccc(Nc2nc(CSc3nnc(-c4ccccc4C)n3C)cs2)cc1 ?
HT1080-NT tox: -5.9%; KB-V1 cytotox: 6.51µM*; KB-3-1 tox: inconclusive; HT1080 IDH1KD tx: -12.7%

Results for CCc1nc2ccc(C(=O)Nc3ccc(OC)c(OC)c3)cn2c1N(CC)CCOC ?
HT1080-NT tox: 11.7%; KB-V1 cytotox: inconclusive; KB-3-1 tox: inactive; HT1080 IDH1KD tx: 7.1%

Results for CC(=O)O[C@@H]1C[C@H]2C(C)=C[C@H]3OC(=O)[C@@H](C)[C@H]3C[C@H]2[C@]1(C)O ?
HT1080-NT tox: 11.1%; KB-V1 cytotox: inactive; KB-3-1 tox: inactive; HT1080 IDH1KD tx: 11.1%

How did CC(C)CCOc1ccc(CC(=O)NO)cc1 do in these assays?
KB-V1 cytotox: inactive; KB-3-1 tox: inactive

Results for COc1ccc2c(Cn3cnc4cc([N+](=O)[O-])ccc4c3=O)cc(=O)oc2c1 ?
HT1080-NT tox: 3.66µM*; KB-V1 cytotox: 4.61µM*; KB-3-1 tox: 4.61µM*; HT1080 IDH1KD tx: 2.59µM*

What do the screens show for `CCCOc1ccccc1/C=C1\SC(N2CCCCC2)=NC1=O`?
HT1080-NT tox: inconclusive; KB-V1 cytotox: inactive; KB-3-1 tox: 7.31µM*; HT1080 IDH1KD tx: inconclusive

What do the screens show for `COC(=O)C1=C(C)N(c2cc(Cl)cc(Cl)c2)C(=O)C1`?
HT1080-NT tox: 20.6µM*; KB-V1 cytotox: inconclusive; KB-3-1 tox: inconclusive; HT1080 IDH1KD tx: inconclusive

Results for CCN(C1CCCCC1)S(=O)(=O)c1ccc(S(=O)(=O)NCCc2ccncc2)cc1 ?
HT1080-NT tox: 0.6%; KB-V1 cytotox: 20.6µM*; KB-3-1 tox: inactive; HT1080 IDH1KD tx: -6.1%

Results for Cc1ccc(S(=O)(=O)/N=C2\C=C(Nc3cccc(C(=O)O)c3)C(=O)c3ccccc32)cc1 ?
HT1080-NT tox: 23.1µM*; KB-V1 cytotox: inactive; KB-3-1 tox: 23.1µM*; HT1080 IDH1KD tx: 20.6µM*

What do the screens show for `CN1CC2(Cc3c1ccc1ccccc31)C(=O)OC(C)(C)OC2=O`?
HT1080-NT tox: 23.1µM*; KB-V1 cytotox: inconclusive; KB-3-1 tox: inconclusive; HT1080 IDH1KD tx: inconclusive

How did Cc1ccnc(NC(=O)c2ccc3c(c2)NC(=O)C(C)S3)c1 (stereo not drawn) do in these assays?
HT1080-NT tox: -5.9%; KB-V1 cytotox: inactive; KB-3-1 tox: 18.4µM*; HT1080 IDH1KD tx: -15.9%

What do the screens show for `CCc1nnc(NC(=O)CSc2nccn2Cc2ccccc2)s1`?
KB-V1 cytotox: inconclusive; KB-3-1 tox: inactive

How did COC(=O)[C@H](Cc1ccccc1)NC(=O)c1ccc2ccccc2n1 do in these assays?
HT1080-NT tox: 2.2%; KB-V1 cytotox: inactive; KB-3-1 tox: inactive; HT1080 IDH1KD tx: -10.3%

Results for COc1ccc2c(c1)c1c(c(=O)n(Cc3ccccc3)c(=O)n1Cc1ccc(C)cc1)n2C ?
KB-V1 cytotox: inactive; KB-3-1 tox: inactive
